Source: PubChem BioAssay (several laboratories)
PLCg1 inh – PLC-gamma1 enzyme inhibitors, primary screen, biochemical, fluorescence, purified enzyme. 1-phosphatidylinositol 4,5-bisphosphate phosphodiesterase gamma-1 (Homo sapiens), P19174. fluorogenic substrate. inhibition, % at 12.2 µM. hit rate 0.84% among 370,000. AID 720700, 2013
PLCb3 inh – human PLC-beta3 inhibitors, primary screen, biochemical, fluorescence. 1-phosphatidylinositol 4,5-bisphosphate phosphodiesterase beta-3 (Homo sapiens), Q01970. Purified PLC-beta3, fluorogenic substrate. inhibition, % at 12.2 µM. hit rate 0.18% among 370,000; in the data active = inhibition above about 11%
Rce1 inh – yeast Rce1p protease inhibitors, primary screen, biochemical, fluorescence, cell-free homogeneous; calls only; yeast membranes, quenched prenylated peptide cleavage fluorescence; CAAX prenyl protease 2 (Saccharomyces cerevisiae (strain ATCC 204508 / S288c)), Q03530; AID 2563, 2010; hit rate 0.27% among 290,000;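 active = fall in fluorescence gain of 50% or more versus controls, with final raw signal at or below 3038400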
ADAM10 inh – human ADAM10 inhibitors, primary screen, biochemical, QFRET, HTS | recombinant ADAM10, EDANS/DABCYL FRET peptide cleavage, 3 h | inhibition, % at 7 µM | hit rate 0.62% among 370,000 | AID 720582, 2013 | Disintegrin and metalloproteinase domain-containing protein 10 (Homo sapiens), O14672;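 active = inhibition above a per-campaign cutoff equal to the mean of compounds falling between control-based bounds plus 3 SD, cut at about 20% in these data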
Target sequence (O14672 214-748 limits assumed): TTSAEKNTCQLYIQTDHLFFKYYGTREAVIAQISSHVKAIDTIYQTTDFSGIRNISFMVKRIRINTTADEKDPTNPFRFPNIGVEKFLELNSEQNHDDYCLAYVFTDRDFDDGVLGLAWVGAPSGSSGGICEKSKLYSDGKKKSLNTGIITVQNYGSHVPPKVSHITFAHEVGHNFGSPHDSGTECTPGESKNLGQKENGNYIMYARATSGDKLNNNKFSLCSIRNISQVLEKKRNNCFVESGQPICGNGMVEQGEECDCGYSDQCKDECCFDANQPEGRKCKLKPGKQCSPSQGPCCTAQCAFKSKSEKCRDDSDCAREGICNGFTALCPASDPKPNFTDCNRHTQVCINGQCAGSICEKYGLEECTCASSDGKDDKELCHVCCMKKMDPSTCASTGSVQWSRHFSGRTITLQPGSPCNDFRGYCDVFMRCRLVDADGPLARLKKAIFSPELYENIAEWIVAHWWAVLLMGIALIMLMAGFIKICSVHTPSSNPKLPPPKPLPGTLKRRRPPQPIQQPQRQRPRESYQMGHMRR
ADAM17 inh – ADAM17 inhibitors, primary screen, biochemical, QFRET | Disintegrin and metalloproteinase domain-containing protein 17 (Homo sapiens), P78536 | recombinant ADAM17, EDANS/DABCYL FRET peptide cleavage | inhibition, % at 6.95 µM | hit rate 0.83% among 370,000;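 active = inhibition above the mean of compounds lying between control limits plus 3 SD, set per campaign, cut at about 8.5% in these data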
PLCg1 ctr – PLC-gamma1 enzyme inhibitors, counter-screen for PLC-beta3 inhibitor project, biochemical, fluorescence | shares compounds with PLCg1 inh | purified PLC-gamma1, fluorogenic substrate | inhibition, % at 12.3 µM | hit rate 3.1% among 3,300 | AID 743258, 2014
PLCbeta3 conf – PLC-beta3 inhibitor confirmation, biochemical, fluorescence, purified enzyme; inhibition, % at 12.3 µM; shares compounds with PLCg1 inh; hit rate 1% among 3,300; fluorogenic substrate fluorescence; in the data active = inhibition above about 11%
Of the large screens only hits and unclear results are named; the others gave an inactive call (follow-up assays come after a bar, where shown). In the library only some 2.1% were active in any assay of this set; here they are far more common. Rule as the data show it, unless noted: active = inhibition above about 9.5%; inactive = the rest.

Cc1ccccc1CNC1CCCCC1	PLCb3 inh 11.8 | PLCg1 ctr inactive | PLCbeta3 conf inactive
Cc1ccc2nc(-c3ccc(F)cc3)c(Cc3ccccc3C(F)(F)F)n2c1	none (no result: Rce1 inh)
O=C(COC(=O)c1ccc(S(=O)(=O)N2CCCC2)cc1)Nc1ccccc1	none (no result: Rce1 inh)
CCC(C)C(NC(=O)C(Cc1ccc(O)cc1)NC(=O)OCc1ccccc1)C(=O)OC (stereo unspecified)	none (no result: Rce1 inh)
Cc1cc(C)cc(S(=O)(=O)c2cnc3ccccc3n2)c1	none
O=C(O)c1ccc2c(c1Nc1ccccc1)C(=O)c1ccccc1C2=O	PLCg1 inh 10.1 | PLCg1 ctr inactive | PLCbeta3 conf inactive
COCc1[nH][nH]c(=O)c1C=Nc1ccc(OC(F)(F)F)cc1	PLCb3 inh 11 | PLCg1 ctr inactive | PLCbeta3 conf inactive
O=S(=O)(c1ccccc1)c1cnn(-c2ccccc2)c1-c1ccc(Cl)cc1	PLCb3 inh 20 | PLCg1 ctr inactive | PLCbeta3 conf 17
CN(CCc1ccccc1)C(=O)c1ccc(NC(=O)Cc2ccc(NC(=O)C3CCN(C(=O)C4CC4)CC3)cc2)cc1	none (no result: Rce1 inh)
OCC[C@@H]1C[C@@H](O)[C@H](O)[C@]2(CCCO2)O1	PLCg1 inh 11.9 | PLCg1 ctr inactive | PLCbeta3 conf inactive
Cc1csc(NC(=O)CSc2nnc(-c3ccc(Cl)cc3)n2N)n1	PLCg1 inh 10 | PLCg1 ctr inactive | PLCbeta3 conf inactive
COc1cccc(-c2nnc(SCC3CNC(=O)O3)n2-c2ccc(Cl)cc2)c1 (stereo unspecified)	none
O=S(=O)(NC1CCCCC1N1CCOCC1)c1ccc(Cl)cc1 (stereo unspecified)	PLCg1 inh 12 (no result: Rce1 inh) | PLCg1 ctr inactive | PLCbeta3 conf inactive
Cc1ccc(Nc2nc(=O)c3cccnc3s2)cc1	PLCg1 inh 11 | PLCg1 ctr inactive | PLCbeta3 conf inactive
CCC(C)NCCCOc1cc(Cl)ccc1Cl (stereo unspecified)	none
CCOc1cc(C(=O)N2CCC(CC3CC(c4ccc(Cl)cc4)=NO3)(C(=O)NCC3CCCCC3)CC2)cc(OCC)c1OCC (stereo unspecified)	PLCb3 inh 11.4 | PLCg1 ctr inactive | PLCbeta3 conf inactive
NC1=NC[C@H](Cc2ccc(O)cc2)N1CCc1cc(C(F)(F)F)cc(C(F)(F)F)c1	PLCg1 inh 10.3 | PLCg1 ctr inactive | PLCbeta3 conf inactive
Cc1ccc2nc3c(c(N)c2c1)CCN3c1ccccc1	none
C=CCOC(=O)CN1C(=O)c2ccccc2C1=O	PLCb3 inh 12 | PLCg1 ctr inactive | PLCbeta3 conf inactive
COCCN(C(=S)Nc1ccc(Cl)cc1OC)C1CCN(C(C)=O)CC1	none
O=C(c1ccccc1)N1CCN(C2CCCCCC2)CC1	PLCg1 inh 14 | PLCg1 ctr inactive | PLCbeta3 conf inactive
CN1C=CC(=C[N+](=O)[O-])N(C)C1=O	PLCg1 inh 12 (no result: Rce1 inh) | PLCg1 ctr inactive | PLCbeta3 conf inactive
C[C@H](NC(=O)C1CCN(C(=O)[C@@H]2CCCN2C(=O)OC(C)(C)C)CC1)C(=O)NCc1ccc(F)cc1	none (no result: Rce1 inh)
CC(=O)OCCCN1c2ccccc2Nc2nnc(-c3ccccc3)cc21	PLCb3 inh 14.3 | PLCg1 ctr inactive | PLCbeta3 conf inactive
CCc1ccc(Nc2n[n+](-c3ccccc3)c(-c3c(Cl)cccc3Cl)s2)cc1	none
CCCCOC(=O)Nc1ccc(S(=O)(=O)Nc2ccc([N+](=O)[O-])cc2)cc1	none
O=c1c2[nH]c3ccccc3c2ncn1CCN1CCOCC1	PLCg1 inh 9.6 | PLCg1 ctr inactive | PLCbeta3 conf inactive
COc1ccc(OCCCC(=O)Nc2cccc(SC)c2)cc1	none
CSCCC(NC(=O)C12CC3CC(CC(C3)C1)C2)C(=O)OCC(=O)c1ccc(C)cc1 (stereo unspecified)	PLCg1 inh 11 (no result: Rce1 inh) | PLCg1 ctr inactive | PLCbeta3 conf inactive
Fc1ccc(CNC(=S)Nc2cccc(C(F)(F)F)c2)cc1	none
Cc1c(OCC(=O)N2CCC(C(=O)O)CC2)ccc2c3c(c(=O)oc12)CCC3	none
